Hits are enriched below; roughly 5% of the tested compounds scored in any of these assays.
USP10 block: inhibitors of human USP10 deubiquitinase; inhibition, % at 20 µM; 1.1% of 47,000 active; purified USP10, Ub-rhodamine fluorescence, 60 min; Q14694
Target sequence (Q14694 whole entry, looked up): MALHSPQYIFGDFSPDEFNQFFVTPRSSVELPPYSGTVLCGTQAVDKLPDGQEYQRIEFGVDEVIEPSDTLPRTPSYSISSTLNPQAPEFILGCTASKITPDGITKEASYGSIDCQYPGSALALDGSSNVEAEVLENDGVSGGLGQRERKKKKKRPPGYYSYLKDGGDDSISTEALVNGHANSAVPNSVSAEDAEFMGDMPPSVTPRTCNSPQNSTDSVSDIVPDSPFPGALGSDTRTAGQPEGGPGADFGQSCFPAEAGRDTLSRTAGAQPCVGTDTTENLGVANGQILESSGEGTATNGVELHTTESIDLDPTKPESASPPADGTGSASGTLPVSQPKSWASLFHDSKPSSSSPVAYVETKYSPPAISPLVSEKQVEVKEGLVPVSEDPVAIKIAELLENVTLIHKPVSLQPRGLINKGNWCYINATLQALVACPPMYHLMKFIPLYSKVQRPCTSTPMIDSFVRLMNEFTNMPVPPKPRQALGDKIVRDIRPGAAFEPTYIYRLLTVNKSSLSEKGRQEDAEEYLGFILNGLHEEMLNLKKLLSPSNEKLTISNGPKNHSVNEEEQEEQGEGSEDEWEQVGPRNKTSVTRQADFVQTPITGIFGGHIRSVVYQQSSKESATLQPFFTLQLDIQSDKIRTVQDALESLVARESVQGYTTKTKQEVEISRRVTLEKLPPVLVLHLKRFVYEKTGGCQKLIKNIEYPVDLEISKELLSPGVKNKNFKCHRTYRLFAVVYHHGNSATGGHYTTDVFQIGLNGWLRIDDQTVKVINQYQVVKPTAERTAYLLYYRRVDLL
USP8 block: human USP8 deubiquitinase inhibition | inhibition, % at 20 µM | 4.2% of 47,000 active | AID 1645853 | purified USP8, Ub-rhodamine cleavage fluorescence, 30 min
UCHL1 inh: blocks human UCHL1 ubiquitin-rhodamine cleavage; P09936; purified UCHL1, Ub-rhodamine cleavage fluorescence; inhibition, % at 20 µM; 0.2% of 47,000 active; AID 1645859
USP7 block: blocks human USP7 ubiquitin-rhodamine cleavage; inhibition, % at 20 µM; purified USP7, Ub-rhodamine cleavage fluorescence; 0.3% of 47,000 active; AID 1645854
* hit, by the source's call; x = no result given. No stated cut-off is given here; in the data, active means inhibition above about 30%; inactive means the rest.

SMILES | USP10 block | USP8 block | UCHL1 inh | USP7 block
CCn1nnc2cc(-c3noc(CNC(=O)c4cccs4)n3)ccc21 | -5 | -234 | -5 | -2
CC1(C)CC(=O)c2c(C#N)sc(C#N)c2C1 | -6 | 60* | -15 | -46
Cn1cc2c(n1)c(=O)n(Cc1ccc(F)cc1)c(=O)n2CC(=O)NCc1ccccc1 | 5 | -48 | 1 | 4
COc1ccc(NS(=O)(=O)c2cc(NC(=O)CC(=O)c3ccc([N+](=O)[O-])cc3)ccc2Cl)cc1 | 58* | 58* | -1 | 7
O=C(O)c1nccnc1C(=O)N1CCc2ccccc2C1 | 16 | 91* | 6 | -12
c1ccc(-c2noc(NC3CCCC3)n2)cc1 | 8 | -2 | -1 | -11
O=C(Nc1nccn1Cc1ccccc1)c1cc(-c2cccc(Cl)c2)on1 | 5 | 80* | 4 | 2
CCOC(=O)c1c2ccc(OCc3ccc([N+](=O)[O-])cc3)cc2n2ccccc12 | 2 | 74* | 8 | 5
CCOC(=O)c1csc(-c2ccc(F)cc2F)n1 | 0 | 25 | 1 | -4
COc1cccc(CNC(=O)Cn2cnc3c(c(C)c(C)n3-c3ccccc3)c2=O)c1 | 5 | -4 | -1 | -1
Cc1nn(-c2ccc(Cl)cc2)c2[nH]c(=O)c(CNc3ccc4c(c3)OCCO4)cc12 | 18 | 80* | 11 | 30
Cn1c(=O)c(N2CCN(S(=O)(=O)c3cccc(Cl)c3)CC2)nc2ccncc21 | 0 | -10 | -2 | -1
O=C(Nc1ccccc1)N1CCC2(CC1)COCCN(Cc1cccnc1)C2 | 1 | -18 | -2 | 0
O=C1N(c2ccccc2)C2CS(=O)(=O)CC2N1c1ccc([N+](=O)[O-])cc1 (stereo unspecified) | 0 | 0 | 2 | -23
COc1cc(C2CC(=O)C3=C(C2)Nc2ccccc2N(C(=O)c2ccccc2)C3c2ccc(C)cc2)cc(OC)c1OC (stereo unspecified) | 7 | -8 | 8 | 14
CC(C)=CCC/C(C)=C/Cc1c(O)cc2c(c1O)C(=O)OC2 | 64* | 57* | 83* | 88*
CC(C)OCCCn1c(=O)c2ccccc2n2c(CCC(=O)NCc3ccccn3)nnc12 | 1 | 0 | 1 | 0
CC(C)CCCCCCCCCCC(=O)N(C)[C@H](CO)C(=O)N[C@H](C)C(=O)NCC(=O)N(C)C1C(=O)N[C@@H](C)C(=O)NC(C(=O)O)Cc2ccc(O)c(c2)-c2cc1ccc2O (stereo partly specified) | 60* | 1 | 0 | -24
CC(=O)N1CCc2cc(Br)cc(S(=O)(=O)Nc3cc(C)cc(C)c3)c21 | 6 | -31 | -1 | -2
O=C(Cc1ccccc1F)Nc1nc(-c2ccco2)c(-c2ccco2)s1 | -12 | 74* | -59 | -91
COc1ccc(Cn2c(C(=O)O)c(CNCc3cccs3)c3ccccc32)cc1 | -4 | 8 | -4 | -17
Cc1ccc(-c2nc(NC(=O)COc3cc(C)cc(C)c3)no2)cc1 | 11 | 3 | -2 | 4
Cc1ccc(-c2nc(NC(=O)COc3ccc(Cl)cc3)no2)cc1 | 65* | 93* | 28 | 64*
COc1cc(-c2nc3c(c(=O)c4ccccc4n3C)c(=O)n2Cc2ccco2)cc(OC)c1OC | 0 | 29 | 3 | 3
COc1ccc(C(=O)N2CCC3(CC2)OC(C(=O)Nc2ccccc2)Cn2ccnc23)cc1 (stereo unspecified) | -6 | -25 | -3 | -2
SMILES | USP10 block | USP8 block | UCHL1 inh | USP7 block
Cc1[nH]nc(NC(=O)C2COc3ccccc3O2)c1-c1ccccc1 (stereo unspecified) | 26 | 47* | 32* | -141
Cc1noc(-c2ccnc(-n3cnc(C(=O)N4CCc5ccccc5C4)c3)c2)n1 | 2 | 15 | 1 | 2
COc1ccccc1CNC(=O)CCCCn1c(=O)c2ccccc2n(Cc2ccc(C)cc2)c1=O | 35* | 29 | 0 | 9
COc1ccc(-c2nc(C)c(C(=O)NCCc3ccc(S(N)(=O)=O)cc3)s2)cc1 | 30* | 37* | -1 | -1
COc1ccccc1NS(=O)(=O)c1cc(C(=O)NCc2ccncc2)ccc1C | 1 | 8 | 6 | 5
O=C(Nc1ccc2snnc2c1)Nc1ccc(F)cc1F | 28 | 74* | 2 | 15
COc1ccc(NS(=O)(=O)c2cccc(NC(=O)CCC(=O)c3ccc(Cl)cc3)c2)cc1 | 15 | 6 | 6 | -1
Cc1c(C)n(-c2ccccc2)c2ncn(CC(=O)NCc3ccccc3F)c(=O)c12 | 17 | 34* | 5 | 10
Cc1cc(C)n2nc(CN(C(=O)c3ccco3)c3cccc(Cl)c3)nc2n1 | -1 | 4 | 0 | -4
O=c1oc2c3c(c(Cl)cc2c2c1CCCC2)OCN(Cc1ccccc1)C3 | 5 | 82* | 8 | -16
Cc1cc(C(=O)N2CCOCC2)c(C)n1-c1ccc(O)cc1 | 10 | 94* | 20 | -6
COc1ccc(NC(=O)c2cc3c(C(F)(F)F)nn(C)c3s2)cc1 | 11 | 13 | 2 | 11
Cc1nn(-c2nc3ccccc3[nH]2)c2c1C(c1ccccc1Cl)CC(=O)N2 (stereo unspecified) | 10 | 51* | -5 | 6
COc1ccccc1C(=O)N1CCC(S(=O)(=O)c2ccc(-c3ccco3)cc2)CC1 | 1 | 53* | 4 | 1
COc1ccc(OC)c(NC(=O)Cn2c(=O)n(C3CCCCC3)c(=O)c3ccccc32)c1 | 43* | 18 | -3 | -3
O=c1cc(-c2cc3ccccc3oc2=O)c2ccc(O)cc2o1 | 2 | 19 | 4 | -1
Cc1cccc(CSc2nc(-c3ccco3)nc3c2c(=O)n(C)c(=O)n3C)c1 | 2 | -3 | 0 | -2
O=c1[nH]/c(=C\c2ccccc2)c(=O)[nH]/c1=C\c1ccccc1 | 2 | 0 | 2 | 5
CC(=O)c1ccccc1NC(=O)COc1ccc(-c2ccc(C#N)cc2)cc1 | 11 | 16 | 3 | 12
CCCCN1CC(C(=O)Nc2ccc(C(=O)Nc3ccc(C(N)=O)cc3)cc2)CC1=O (stereo unspecified) | 41* | 2 | 2 | 7
CN(C)S(=O)(=O)N1CCCC(c2cc(-c3ccccc3)n[nH]2)C1 (stereo unspecified) | -1 | 17 | -1 | -1
O=C(NCc1ccc(F)cc1)N1CCC(Nc2cccnc2)C1 (stereo unspecified) | -6 | 35* | -8 | -20
Cc1ccc2c(CNCCC3=CCCCC3)c(C(=O)O)n(C)c2c1 | 72* | -8 | 0 | 1
COC(=O)c1cc2c(ccn2C)n1Cc1ccc(F)cc1 | -9 | 52* | -13 | -98
CCc1ccc(NC(=O)C(C)OC(=O)/C=C/c2ccc(S(=O)(=O)Nc3cccc(S(N)(=O)=O)c3)cc2)cc1 (stereo unspecified) | 33* | 18 | 4 | 9
